These results are taken from PubChem BioAssay AID1578 (Sanford-Burnham Center for Chemical Genomics, 2009).

The campaign covered roughly 290,000 compounds. About 3,000 (1%) were called active. The list comes from a sample in which actives are over-represented; it also holds similar structures and randomly drawn compounds. Unmarked numbers belong to inactive results. No stated cut-off is given here; in the data, active means inhibition mostly above about 36% (no sharp cut-off); inactive means mostly below about 34%.

The test can be described thus: NOD1 signaling inhibitors, primary screen, cell-based, luminescence, uHTS (AID 1578).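 Further: HEK-293T reporter cells stimulated with the NOD1 agonist gamma-tri-DAP.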 Conditions: NOD1-driven NF-kB luciferase reporter cells, at 4 µM, stronger effect = higher value.
As a reminder, the inhibition is the change of the read-out against control, counted positive when it falls. As for `O=c1cccc2n1CC1CC2CN(C(c2cccc(F)c2)c2sc3ncnn3c2O)C1` (centres undefined), the inhibition was -12.7%.

As for `C/C1=C\[C@@H](C)C/C=C/[C@H]2[C@@H]3O[C@]3(C)[C@@H](C)[C@H]3[C@H](Cc4c[nH]c5ccccc45)NC(=O)[C@]32C(=O)/C=C/C(=O)[C@@H]1O`, the inhibition was -3.4%.

Regarding `CCOC(=O)c1ccc(NC(=O)c2c(O)[nH]c(=O)[nH]c2=O)cc1`, the inhibition is -19%.

For `C/C(=C\c1ccc(N(C)C)cc1)[N+](=O)[O-]`, the inhibition is 41.9%.

Take `CCOc1nc(NC(C)C)nc(N2CC3CC(C2)c2cccc(=O)n2C3)n1` (centres undefined): the inhibition is -38.6%.

With `C[C@]12CC[C@H]3C(CCC4(O)CC(O)CC[C@]34C=O)C1=CC[C@H]2c1ccc(=O)oc1` (some centres undefined), the inhibition is 60.3% (active).

Take `Cc1ccc(N2C(=O)CC(=O)NC2=O)cc1`: the inhibition is -5.6%.

On to `CCn1c(O)c(/C=N/NC(=O)c2ccncc2)c(=O)[nH]c1=S`, for which the inhibition is 2.7%.

Consider `O=Cc1cn(Cc2ccc(F)cc2)c2ccccc12`, for which the inhibition is 6.2%.

Turning to `COC(=O)c1ccc(NC(=O)CSc2nc3ccc(N4C(=O)C5C6C=CC(C6)C5C4=O)cc3s2)cc1` (centres undefined), the inhibition was 104% (active).

Regarding `O=C1NC(=S)NC(=O)C1=Cc1cccc2cc3ccccc3cc12`, the inhibition is 59.4% (active).

Take `COC(=O)C(C)Oc1cc(C)cc2oc(=O)c3c(c12)CCCC3` (centres undefined): the inhibition is -9.2%.

Take `CCCCn1c(O)c(C(C)=NCCCn2ccnc2)c(=O)[nH]c1=O`: the inhibition is -5.8%.

For the compound `CCCCCCn1c(=O)c(C(=O)Nc2ccncc2)c(O)c2ccccc21`, the inhibition was 63.9% (active).

In the case of `CC(=O)Nc1ccc(CC(=O)N2CCN(Cc3ccccc3)CC2)cc1`, the inhibition was 25.2%.

Take `CCC1(OC(=O)CN)C(=O)OCc2c1cc1n(c2=O)Cc2cc3ccccc3nc2-1` (centres undefined): the inhibition is 71.2% (active).

On to `CN(C)c1ccc(/C=C/C=C2/C(=O)NC(=O)N(c3ccccc3)C2=O)cc1`, for which the inhibition is 80.9% (active).

With `Oc1cccc(/C=N/NP(=S)(c2ccccc2)c2ccccc2)c1`, the inhibition is -0.8%.

With `CCOc1cc2c(cc1OCC)-n1cccc1C(c1ccc(OC)cc1)NC2` (centres undefined), the inhibition is -5.9%.

As for `O=[N+]([O-])c1ccc(N2CCNCC2)cc1Sc1ccccn1`, the inhibition was -12.4%.

On to `COc1ccccc1N1CCN(Cc2ccccc2Cl)CC1`, for which the inhibition is -17.2%.

With `NC1=C([N+](=O)[O-])C(c2ccc3c(c2)OCO3)c2c(c3ccccc3oc2=O)O1` (centres undefined), the inhibition is -6%.

For `C=CCn1c(O)c(/C(C)=N/N2CCCCCC2)c(=O)[nH]c1=O`, the inhibition is -6.9%.

Consider `CCCCCCCCN=Cc1c(O)[nH]c(=O)[nH]c1=O`, for which the inhibition is -1.5%.

Regarding `CCCCCn1c(=O)c(C(=O)Nc2ccncc2)c(O)c2ccccc21`, the inhibition is 69.7% (active).

Take `Cc1cc(N2CCCCC2)ccc1C=C1C(=O)N(C)C(=S)N(C)C1=O`: the inhibition is -10.1%.

For the compound `C=CCn1c(O)c(C(CC)=Nc2cccc(C(=O)O)c2)c(=O)[nH]c1=O`, the inhibition was 5.1%.

In the case of `COC(=O)c1c(C)n(Cc2ccccc2)c2ccc(O)cc12`, the inhibition is 19.6%.

`COCCOC(=O)C1=C(N)Oc2c(c(=O)oc3ccccc23)C1c1ccncc1` (centres undefined): the inhibition was -14.2%.

For `CC12CC[C@H]3[C@@H](CCC4(O)C[C@H](O)CCC34/C=N/NC(=O)c3ccccc3Cl)C1(O)CCC2C1=CC(=O)OC1` (some centres undefined), the inhibition was 3%.

On to `Cc1ccc(-c2cc(-c3ccc(C)cc3)[n+](C)o2)cc1`, for which the inhibition was 26.6%.

As to `Cc1cc(C)n2nc(C)[n+](C)c2n1`, the inhibition was -17.4%.

For the compound `Cc1ccccc1NC(=O)CCl`, the inhibition is 18.4%.

In the case of `CCN(CC)S(=O)(=O)c1ccc(NN=C(C#N)C#N)cc1`, the inhibition was 9.7%.

Regarding `O=C1NC(=O)N(Cc2ccccc2)C(=O)/C1=C\C=C\c1ccco1`, the inhibition was 61.5% (active).

For `Cc1ccsc1C(=O)C1CCCN(Cc2sc(N(C)C)nc2Cl)C1` (centres undefined), the inhibition was 60.9% (active).

For `CC(=O)OC(C)(C)/C=C/C(=O)C(C)(O)C1[C@H](O)C[C@@]2(C)C3CC=C4C(CC[C@@H](O)C4(C)C)[C@]3(CO)C(=O)C[C@]12C` (some centres undefined), the inhibition is 12%.

In the case of `N#CC(C#N)=NNc1ccc(S(N)(=O)=O)cc1`, the inhibition was -10.8%.

Consider `Cn1cc(/C=C2\C(=O)NC(=O)N(c3ccccc3)C2=O)c2ccccc21`, for which the inhibition is -3.2%.

As to `Cc1ccsc1C(=O)C1CCCN(Cc2cnc(N3CCCC3)s2)C1` (centres undefined), the inhibition was 11.2%.

As to `CCN(CC)CCCN=Cc1c(O)n(CCc2ccc(F)cc2)c(=O)[nH]c1=O`, the inhibition is 19.7%.

For the compound `O=[N+]([O-])c1ccc(-[n+]2c(-c3ccccc3)cc(-c3ccccc3)cc2-c2ccccc2)cc1`, the inhibition is -8.8%.

Take `CCOc1ccc(-n2c(O)c(C=Nc3ccc(NC(C)=O)cc3)c(=O)[nH]c2=O)cc1`: the inhibition was -7.1%.

Regarding `CC(C)n1c(=O)c(C=Nc2ccc(S(N)(=O)=O)cc2)c(O)n(Cc2ccco2)c1=O`, the inhibition is -37.7%.

Take `C=CCn1c(O)c(C(CC)=NCc2cc(OC)cc(OC)c2)c(=O)[nH]c1=O`: the inhibition was 0.2%.

As to `Cc1ccsc1C(=O)C1CCCN(Cc2cnc(N3CCOCC3)s2)C1` (centres undefined), the inhibition is 46.6% (active).

Turning to `CCCCCn1c(=O)c(C(=O)Nc2cccc(C)c2)c(O)c2ccccc21`, the inhibition was -15.2%.

Take `O=C(CSC1c2ccccc2-c2ccccc21)N/N=C/c1ccccc1`: the inhibition is 14.7%.

On to `COc1cc(C=C2C(=O)NC(=O)NC2=O)ccc1OCc1ccc([N+](=O)[O-])cc1`, for which the inhibition is -52%.

With `CC#CP(=O)(OC)C(O)(CF)c1ccccc1` (centres undefined), the inhibition is -41.2%.

With `c1cncc(C2CCCCN2)c1` (centres undefined), the inhibition was -6.3%.

In the case of `O=[N+]([O-])c1ccc(C2[C@H]3C(c4ccccc4)=NC4(CCCC4)N23)cc1` (some centres undefined), the inhibition is -19.9%.

As to `CCN(CC)S(=O)(=O)c1ccc(C(=O)NC2CN3CCC2CC3)cc1` (centres undefined), the inhibition was 7.1%.

As for `Cc1ccc2cc(C=C(C#N)C#N)c(Cl)nc2c1`, the inhibition was 72.2% (active).

Turning to `O=C1NC(=O)C(=Cc2ccc(Sc3ccccc3)o2)C(=O)N1`, the inhibition was 1.7%.

On to `Cc1cccc(CN2CCCN(Cc3ccc(Cl)cc3)S2(=O)=O)c1`, for which the inhibition is 2.2%.

For the compound `CCNC(=O)[C@H]1O[C@@H](n2cnc3c(N)ncnc32)[C@H](O)[C@@H]1O`, the inhibition is -5.6%.

For `CC(=O)c1cn(Cc2ccccc2C#N)c2ccccc12`, the inhibition was 78% (active).

Turning to `Cc1ncc(CN2CCCC(C(=O)c3sccc3C)C2)s1` (centres undefined), the inhibition was -24.9%.
